Test results reported in the supplement of paper PMC7411054.
Structures can show the parent of a compound that is named as a salt.

How the values were obtained:
Experiment in all cases: phenotypically active (imaging signature differs from DMSO and reproducible) at any of 0.3-9 uM (binary (1 = active, 0 = inactive)); higher = active
Details in all cases: treatment time: 24 h
[1] = tested on: A549-ACTB-RAB5A
Method in brief: (§1)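 Each of fifteen gene-edited A549, HepG2 and WPMY1 reporter lines, marked with BFP for segmentation and GFP and RFP/FusionRed, was treated in four wells at 0.3, 1, 3 or 9 µM for 24 h prior to live imaging. Normalisation of per-well live-cell features used solvent control wells. Deviation needed ≥3 of 4 wells beyond the 95th percentile of control Euclidean distances, and reproducibility needed a median replicate Pearson correlation above the 95th percentile of non-replicates. Both were required for phenotypic activity.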

[2] = tested on: A549-CANX-COX4
Method in brief: as §1

[3] = tested on: A549-GM130-SQSTM1
Method in brief: as §1

[4] = tested on: A549-TP53BP1-CLTA
Method in brief: as §1

[5] = tested on: A549-TUBA1B-RELA
Method in brief: as §1

[6] = tested on: HepG2-ACTB-RAB5A
Method in brief: as §1

[7] = tested on: HepG2-CANX-COX4
Method in brief: as §1

[8] = tested on: HepG2-GM130-SQSTM1
Method in brief: as §1

[9] = tested on: HepG2-TP53BP1-CLTA
Method in brief: as §1

[10] = tested on: HepG2-TUBA1B-RELA
Method in brief: as §1

[11] = tested on: WPMY1-ACTB-RAB5A
Method in brief: as §1

[12] = tested on: WPMY1-CANX-COX4
Method in brief: as §1

[13] = tested on: WPMY1-GM130-SQSTM1
Method in brief: as §1

[14] = tested on: WPMY1-TP53BP1-CLTA
Method in brief: as §1

[15] = tested on: WPMY1-TUBA1B-RELA
Method in brief: as §1

Measured: phenotypically active

C[C@H]1[C@H](C)CC[C@]2(C(=O)O)CC[C@]3(C)C(=CC[C@@H]4[C@@]5(C)CC[C@H](O)C(C)(C)[C@@H]5CC[C@]43C)[C@H]12 [Ursolic acid]
inactive: [1] 0 | [2] 0 | [3] 0 | [4] 0 | [5] 0 | [6] 0 | [7] 0 | [8] 0 | [9] 0 | [10] 0 | [11] 0 | [12] 0 | [13] 0 | [14] 0 | [15] 0

CC[N+](C)(C)c1cccc(O)c1 [edrophonium]
inactive: [1] 0 | [2] 0 | [3] 0 | [4] 0 | [5] 0 | [6] 0 | [7] 0 | [8] 0 | [9] 0 | [10] 0 | [11] 0 | [12] 0 | [13] 0 | [14] 0 | [15] 0

CCO[C@@H](Cc1ccc(OCCc2ccc(OS(C)(=O)=O)cc2)cc1)C(=O)O [Tesaglitazar]
inactive: [1] 0 | [2] 0 | [3] 0 | [4] 0 | [5] 0 | [6] 0 | [7] 0 | [8] 0 | [9] 0 | [10] 0 | [11] 0 | [12] 0 | [13] 0 | [14] 0 | [15] 0

CCOc1ccccc1OCCN[C@H](C)Cc1ccc(OC)c(S(N)(=O)=O)c1 [tamsulosin]
inactive: [1] 0 | [2] 0 | [3] 0 | [4] 0 | [5] 0 | [6] 0 | [7] 0 | [8] 0 | [9] 0 | [10] 0 | [11] 0 | [12] 0 | [13] 0 | [14] 0 | [15] 0

COC(=O)c1c(-c2cc(OC)c(OC)c(OC)c2)c2ccnc(OCc3ncccn3)c2c(=O)n1Cc1ccnc(C)c1 [T 0156 hydrochloride]
inactive: [1] 0 | [2] 0 | [3] 0 | [4] 0 | [5] 0 | [6] 0 | [7] 0 | [8] 0 | [9] 0 | [10] 0 | [11] 0 | [12] 0 | [13] 0 | [14] 0 | [15] 0

O=C(O)[C@H](O)[C@@H](O)[C@H](O[C@@H]1O[C@H](CO)[C@H](O)[C@H](O)[C@H]1O)[C@H](O)CO [Lactobionic acid]
inactive: [1] 0 | [2] 0 | [3] 0 | [4] 0 | [5] 0 | [6] 0 | [7] 0 | [8] 0 | [9] 0 | [10] 0 | [11] 0 | [12] 0 | [13] 0 | [14] 0 | [15] 0

C=C1C[C@@]23CCC4[C@@](C)(CCC[C@@]4(C)C(=O)O[C@@H]4O[C@H](CO)C(O)[C@H](O)C4O)C2CC[C@@]1(O[C@H]1O[C@H](CO)C(O)[C@H](O)[C@H]1O[C@@H]1O[C@H](CO)[C@@H](O)[C@H](O)[C@H]1O)C3 (stereo not given in full) [Stevioside]
inactive: [1] 0 | [2] 0 | [3] 0 | [4] 0 | [5] 0 | [6] 0 | [7] 0 | [8] 0 | [9] 0 | [10] 0 | [11] 0 | [12] 0 | [13] 0 | [14] 0 | [15] 0

O=[N+]([O-])c1cc([N+](=O)[O-])c(/C=C/c2ccc(Cl)c(Cl)c2)cc1/C=C/c1ccc(Cl)c(Cl)c1
inactive: [1] 0 | [2] 0 | [3] 0 | [4] 0 | [5] 0 | [6] 0 | [7] 0 | [8] 0 | [9] 0 | [10] 0 | [11] 0 | [12] 0 | [13] 0 | [14] 0 | [15] 0

COC(=O)C1=C(C)NC(C)=C(C(=O)OC(C)C)C1c1cccc2nonc12 (stereo not given) [isradipine]
inactive: [1] 0 | [2] 0 | [3] 0 | [4] 0 | [5] 0 | [6] 0 | [7] 0 | [8] 0 | [9] 0 | [10] 0 | [11] 0 | [12] 0 | [13] 0 | [14] 0 | [15] 0

Clc1cccc(Nc2nnc(-c3ccccc3)c3ccccc23)c1
inactive: [1] 0 | [2] 0 | [3] 0 | [4] 0 | [5] 0 | [6] 0 | [7] 0 | [8] 0 | [9] 0 | [10] 0 | [11] 0 | [12] 0 | [13] 0 | [14] 0 | [15] 0

CC1=C(CC(=O)O)c2cc(F)ccc2/C1=C\c1ccc(S(C)=O)cc1 (stereo not given) [sulindac]
inactive: [1] 0 | [2] 0 | [3] 0 | [4] 0 | [5] 0 | [6] 0 | [7] 0 | [8] 0 | [9] 0 | [10] 0 | [11] 0 | [12] 0 | [13] 0 | [14] 0 | [15] 0

CCCNC(=O)NS(=O)(=O)c1ccc(Cl)cc1 [chlorpropamide]
inactive: [1] 0 | [2] 0 | [3] 0 | [4] 0 | [5] 0 | [6] 0 | [7] 0 | [8] 0 | [9] 0 | [10] 0 | [11] 0 | [12] 0 | [13] 0 | [14] 0 | [15] 0

COc1c2occc2cc2ccc(=O)oc12 [methoxsalen]
inactive: [1] 0 | [2] 0 | [3] 0 | [4] 0 | [5] 0 | [6] 0 | [7] 0 | [8] 0 | [9] 0 | [10] 0 | [11] 0 | [12] 0 | [13] 0 | [14] 0 | [15] 0

C/C=C(/C(=C/C)c1ccc(O)cc1)c1ccc(O)cc1 [dienestrol]
inactive: [1] 0 | [2] 0 | [3] 0 | [4] 0 | [5] 0 | [6] 0 | [7] 0 | [8] 0 | [9] 0 | [10] 0 | [11] 0 | [12] 0 | [13] 0 | [14] 0 | [15] 0

CC(C)(Oc1ccc(C2CC2(Cl)Cl)cc1)C(=O)O (stereo not given) [ciprofibrate]
inactive: [1] 0 | [2] 0 | [3] 0 | [4] 0 | [5] 0 | [6] 0 | [7] 0 | [8] 0 | [9] 0 | [10] 0 | [11] 0 | [12] 0 | [13] 0 | [14] 0 | [15] 0

COc1c(OC2OC(CO)[C@@H](O)[C@H](O)[C@H]2O)cc2c(c1OC)-c1ccc(OC)c(=O)cc1[C@@H](NC(C)=O)CC2 (stereo not given in full) [Colchicoside]
inactive: [1] 0 | [2] 0 | [3] 0 | [4] 0 | [5] 0 | [6] 0 | [7] 0 | [8] 0 | [9] 0 | [10] 0 | [11] 0 | [12] 0 | [13] 0 | [14] 0 | [15] 0

O=C(c1cccc(Br)c1)N1CCC(N2CCCC2)CC1 [UNC 926 hydrochloride]
inactive: [1] 0 | [2] 0 | [3] 0 | [4] 0 | [5] 0 | [6] 0 | [7] 0 | [8] 0 | [9] 0 | [10] 0 | [11] 0 | [12] 0 | [13] 0 | [14] 0 | [15] 0

O=C(/C=C/N1C[C@H]2C[C@@H]1CN2c1ccccn1)c1ccccc1O
inactive: [1] 0 | [2] 0 | [3] 0 | [4] 0 | [5] 0 | [6] 0 | [7] 0 | [8] 0 | [9] 0 | [10] 0 | [11] 0 | [12] 0 | [13] 0 | [14] 0 | [15] 0

CC(Oc1ccc(O)cc1)(P(=O)(O)O)P(=O)(O)O
inactive: [1] 0 | [2] 0 | [3] 0 | [4] 0 | [5] 0 | [6] 0 | [7] 0 | [8] 0 | [9] 0 | [10] 0 | [11] 0 | [12] 0 | [13] 0 | [14] 0 | [15] 0

CCCCc1nc(Cl)c(CO)n1Cc1ccc(-c2ccccc2-c2nnn[nH]2)cc1 [losartan]
inactive: [1] 0 | [2] 0 | [3] 0 | [4] 0 | [5] 0 | [6] 0 | [7] 0 | [8] 0 | [9] 0 | [10] 0 | [11] 0 | [12] 0 | [13] 0 | [14] 0 | [15] 0

COc1cc2ncnc(Oc3cccc(NC(=O)Nc4cc(C(C)(C)C(F)(F)F)on4)c3)c2cc1OC
inactive: [1] 0 | [2] 0 | [3] 0 | [4] 0 | [5] 0 | [6] 0 | [7] 0 | [8] 0 | [9] 0 | [10] 0 | [11] 0 | [12] 0 | [13] 0 | [14] 0 | [15] 0

NCCNS(=O)(=O)c1ccc(Cl)c2ccncc12 [CKI 7 dihydrochloride]
inactive: [1] 0 | [2] 0 | [3] 0 | [4] 0 | [5] 0 | [6] 0 | [7] 0 | [8] 0 | [9] 0 | [10] 0 | [11] 0 | [12] 0 | [13] 0 | [14] 0 | [15] 0

Cc1cccc(Nc2cc(Cl)nc(SCC(=O)O)n2)c1C
inactive: [1] 0 | [2] 0 | [3] 0 | [4] 0 | [5] 0 | [6] 0 | [7] 0 | [8] 0 | [9] 0 | [10] 0 | [11] 0 | [12] 0 | [13] 0 | [14] 0 | [15] 0
